About 31,000 (8.9%) of roughly 350,000 compounds were called active. Not shown: some 15% with an inconclusive outcome. The call rests on the fitted dose curve; in most records, active means well fitted inhibition curve with a large enough effect; inconclusive means small, poorly fitted or top-dose-only effect; inactive means no such curve, though single readings can be large or run the other way. The sample as a whole holds a higher share of actives than the screen did. A structure can be active in one record and inactive in another.
What follows are compounds tested against Histone-lysine N-methyltransferase EHMT2 (Homo sapiens) (UniProt Q96KQ7) (assay: qHTS Assay for Inhibitors of Histone Lysine Methyltransferase G9a). Settings: G9a H3K9 monomethylation, AlphaScreen, 2 h; series mostly up to 59 µM; activity, negative = inhibition: at the top concentration.
Chain of Histone-lysine N-methyltransferase EHMT2 (Homo sapiens) (Q96KQ7 913-1193 limits assumed): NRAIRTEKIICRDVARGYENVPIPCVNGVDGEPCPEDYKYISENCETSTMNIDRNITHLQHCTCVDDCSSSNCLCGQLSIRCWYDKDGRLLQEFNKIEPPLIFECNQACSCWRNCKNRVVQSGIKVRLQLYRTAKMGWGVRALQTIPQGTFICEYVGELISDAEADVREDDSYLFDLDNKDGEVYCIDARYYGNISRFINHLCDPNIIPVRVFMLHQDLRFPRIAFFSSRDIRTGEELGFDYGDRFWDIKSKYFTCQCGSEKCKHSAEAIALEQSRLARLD
Outline: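 G9a (20 nM) was preincubated 15 min with compound, then reacted 2 h at room temperature with 500 nM biotin-H3K9 peptide and 20 µM SAM. Monomethyl-H3K9 detected by AlphaScreen using anti-H3K9me1 antibody.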
Further: nearly all actives have a fitted effect of over 75% in size.
On the % scale 0 is the no-effect control and ±100 the full control effect; potency means the concentration at half of the fitted maximal effect.

activity, negative = inhibition, inactive:
CCCC(=O)N(CCc1ccccc1)Cc1nc2ccccc2c(=O)[nH]1 10.1%, CCCOc1ccc(C2c3c(-c4ccccc4O)n[nH]c3C(=O)N2Cc2cccnc2)cc1 (configuration not stated) -1.26%, COc1ccccc1CNC(=O)C(Cc1ccccc1)NS(=O)(=O)c1ccc2c(c1)oc(=O)n2C (configuration not stated) 8.23%, Cc1cc2c(cc1S(=O)(=O)CCC(=O)Nc1ccc(OC(F)(F)F)cc1)OCC(=O)N2 -2.89%, CCOc1ccc(NC(=O)c2cnn(-c3ccccc3)c2-n2cccc2)cc1 -16.2%, COc1cccc(-c2nc3n(n2)C(c2ccccc2Cl)C(C(N)=O)=C(C)N3)c1 (configuration not stated) 4.56%, Cc1nn(-c2ccccn2)c2c1C(c1ccncc1)C1=C(CC(C)(C)CC1=O)N2 (configuration not stated) -38.3%, CCc1cccc(C)c1NC(=O)CSc1nnc(-c2ccco2)n1N 11.7% [at 0.501 µM], Cc1nnc(SCC(N)=O)n1CC1CCCO1 (configuration not stated) -0.186% [at 2.33 µM], Cc1cc(C)cc(NS(=O)(=O)c2cc3c(cc2C)NC(=O)CO3)c1 -45.7%, COc1ccc(CCNC(=O)Cn2c(=O)n(-c3ccccc3)c(=O)c3c(C)c(C)sc32)cc1OC -27%, CCOC(=O)CSC1=C(C#N)C(c2ccco2)C(C(=O)OCc2ccccc2)=C(C)N1 (configuration not stated) -12%, C#CCOCCOCCOCCNc1nc(N2CCN(C(=O)[C@H](CCCCN)n3cc(CCC(=O)O)nn3)CC2)nc(N2CCN(C(=O)[C@H](CCCCN)n3cc(CC(C)O)nn3)CC2)n1 (some centres not stated) -23.5% [at 2.33 µM], CC(C)(C)C(=O)CSc1ccc(S(=O)(=O)N2CCCC2)cn1 -13.9% [at 2.33 µM], O=C(COc1ccccc1Cl)N1N=C(c2cccs2)CC1c1ccco1 (configuration not stated) -17.2% [at 12.7 µM], CC(C)C(C)(C#N)NC(=O)CSc1nncn1-c1ccccc1 (configuration not stated) 10.8% [at 102 µM], COc1cc2[nH]c(=O)n(Cc3ccc(C(=O)NCc4ccc(C)cc4)cc3)c(=O)c2cc1OC -1.87%, Cc1c(Cl)cccc1NC(=O)c1noc2c1CCCC2 8.61%, COc1cccc(CNc2nc(C(F)(F)F)nc3ccccc23)c1 52.2% [at 102 µM], COC(=O)c1c(NC(=O)CCCC(=O)O)sc2c1CCCCC2 23% [at 12.7 µM], CCOc1ccc(CCNC(=O)c2ccc3c(c2)sc2nc(-c4ccc(F)cc4)cn23)cc1OCC 1.74%, Cc1cccc(CC(=O)Nc2cccc(-c3cn4cccnc4n3)c2)c1 0.135%, O=C(CCNC(=O)c1ccc([N+](=O)[O-])cc1)NC1CCCCC1 -10.3% [at 102 µM], CCCC(=O)N(CCN1CCOCC1)c1nc2ccc(OCC)cc2s1 2.94%, O=C(c1ccc(Br)cc1)N(Cc1cccs1)c1ccc(F)cc1 65%, CC1CCCCN1Cc1c(O)ccc2c(=O)c(-c3cccc(Cl)c3)c(C(F)(F)F)oc12 (configuration not stated) -1.19%, CC(C)(C)NCC(O)COc1cccc2[nH]c(=O)[nH]c12 (configuration not stated) 21.7% [at 12.7 µM], Cc1ccc(Cl)c(OCC(=O)N(C)CC(=O)Nc2ccc(N3CCOCC3)cc2)c1 10.6% [at 0.501 µM], Cc1cccc(-n2c(SCC(N)=O)nc3c(oc4ccccc43)c2=O)c1 8.13%, COC(=O)c1sccc1S(=O)(=O)N(CC(=O)Nc1ccc(C)c(F)c1)c1ccc(C)c(C)c1 17%, Cc1ccc(C)c(CNC(=O)c2cc3ccccn3n2)c1 -1.14%, Cc1ccc2nc(COc3cccc(NC(=O)Nc4ccc(C)c(Cl)c4)c3)cc(=O)n2c1 6.7%, O=C(OCc1ccc([N+](=O)[O-])cc1)c1ccccn1 -29.9% [at 102 µM], COc1cc(NC(=O)CCn2nc(C)cc2C)cc(OC)c1OC 7.03%, COc1ccc(S(=O)(=O)n2nc(C)c(S(=O)(=O)N3CCCCCC3)c2C)cc1 -1.88%, COc1ccc(-c2ocnc2C(=O)Nc2ccc3c(c2)CCC3)cc1 -7.46%, Cc1cc(C)cc(Nc2ncnc3onc(-c4ccc(F)cc4)c23)c1 -3.93%, COc1ccc(OCC(=O)OCCN(C)C)cc1 -13.2%, CCOC(=O)c1oc2c(CN3CCN(C)CC3)c(O)ccc2c(=O)c1-c1ccc(Br)cc1 -3.73%, CCCCN(C)c1ccc([N+](=O)[O-])cc1 9.6%, CCOC(=O)c1c(NC(=O)CSc2cn(CCNC(=O)c3cccc(C(F)(F)F)c3)c3ccccc23)sc2c1CCC2 -9.5%, COCCN1C(=O)C(=O)/C(=C(/O)c2ccc(S(=O)(=O)N3CCOCC3)cc2)C1c1ccc(OC)c(OC)c1 (configuration not stated) -13% [at 102 µM], Cc1cccc(NC(=O)CSc2nnc(CNC(=O)c3cccc(C)c3)n2-c2ccccc2)c1 -46.9%, O=C(NCCc1ccccc1)C(=O)NCC(c1ccco1)S(=O)(=O)c1ccccc1 (configuration not stated) -6.5%, CC1=C(C(=O)Nc2ccccc2)C(c2ccc(C)cc2)n2nc(SCc3ccccc3C)nc2N1 (configuration not stated) 9.21%, O=S(=O)(c1ccc(Cl)cc1)c1nnn2c1nc(NC1CCCC1)c1sccc12 1.91%, C=CCNC(=S)NNC(=O)c1cc(Cl)ccc1OC 9.14% [at 102 µM], CCOC(=O)N1CCN(C(=O)COc2ccc3oc4c(c3c2)CCCC4)CC1 14.4% [at 2.33 µM], COc1cccc(/C=C/C(=O)OCC(=O)N2CCN(c3ccccc3)CC2)c1 -4.22% [at 12.7 µM], CCOC(=O)C1CCN(S(=O)(=O)c2cc(F)ccc2OC)CC1 11.3% [at 102 µM], Cc1ccccc1Cn1nc(C)c(NC(=O)c2cc(-c3ccc(F)cc3)on2)c1C 6.83%, COc1ccc(Cl)cc1NC(=O)C1CC(=O)N(c2ccc(F)cc2)C1 (configuration not stated) -1.46% [at 12.7 µM], C=CCNC(=S)NNC(=O)c1ccc(Br)o1 7.59% [at 102 µM], CC1CCCC(C)N1C(=O)CN1CCN(c2nc(-c3ccc(F)cc3)cs2)CC1 (configuration not stated) -13.6%, O=C(Nc1cn(-c2ccccc2)nc1-c1ccccc1)c1ccccc1 -4.14%, O=S1(=O)CCN(Cc2ccccc2Cl)CC1 -11.6% [at 102 µM], CCc1nn(CC(=O)Nc2cccc(C)c2C)c(=O)c2cc3sccc3n12 1.85%, Cc1noc(NS(=O)(=O)c2ccc(NC(=O)c3oc4ccc(F)cc4c3C)cc2)c1C -20.8% [at 102 µM], O=C(c1ccncc1)N1CCN(S(=O)(=O)c2cccc([N+](=O)[O-])c2)CC1 14.7% [at 102 µM], O=c1c2ccccc2ccc2ccc(P(=O)(O)O)cc12 2.62% [at 0.501 µM], O=C(/C=C/c1ccccc1)Nc1cc(-c2nc3cc(Cl)ccc3o2)ccc1Cl 10.9%, Cn1cc(S(=O)(=O)N2CCCCCC2)cc1C(=O)N1CCN(c2ccc(F)cc2)CC1 8.88%, O=C(Nc1ccccc1)Nc1nc2ccccc2s1 -5.29% [at 102 µM], C=CCNC(=O)CSc1nc2sc(C)c(C)c2c(=O)[nH]1 -15.5% [at 102 µM], CN(C)CCCn1c(SCc2ccc(Cl)cc2)nnc1-c1ccncc1 14% [at 0.501 µM], CCCNC(=O)c1ccc(N2CCC3(CC2)CC(c2cccc(Br)c2)=NO3)c(NC(=O)c2ccco2)c1 7.48% [at 2.33 µM], Cc1oc2c(c1C(=O)N1CCOCC1)C(=O)c1ccccc1C2=O -50.2%, CSc1ccc(S(=O)(=O)NCc2ccc(Cl)cc2)cc1 15.9% [at 12.7 µM], O=C(Oc1cccc(C(=S)N2CCOCC2)c1)c1cccc(Cl)c1 -2.25% [at 102 µM], COc1cccc(-c2nnc3n(CCc4ccccc4)c(=O)c4ccccc4n23)c1O -23.1%, CC(=O)N1c2ccc(S(=O)(=O)N3CCCCCC3)cc2CC1C(=O)NCc1ccccc1C (configuration not stated) 11.6%, CC(=O)c1cccc(OCc2cc(C(=O)NC(C)Cc3cccnc3)no2)c1 (configuration not stated) 10.3% [at 102 µM], CC(OC(=O)CNC(=O)c1ccco1)C(=O)Nc1ccc(Cl)cn1 (configuration not stated) -31.5% [at 102 µM]

Potency, inactive:
Cc1cccc(N2C(=O)c3ccc(C(=O)Nc4cccc(C(=O)O)c4)cc3C2=O)c1

Potency, active:
CC(C)(C)c1cc(CN2CCN(CCC#N)CC2)cc(C(C)(C)C)c1O 17.8 µM, c1ccc(CSc2nnc(-c3ccco3)c(-c3ccco3)n2)cc1 6.31 µM, C/C(=N\Nc1cccc(C(=O)O)c1)c1ccc2c(c1)Nc1ccccc1S2 3.16 µM, N#C/C(=C\C1=C(N2CCOCC2)C(=C\c2ccccc2)/CC1)C(=O)Nc1ccccc1F 7.08 µM, CC(C)(C)NCC(O)COc1cccc2[nH]c(=O)[nH]c12 (configuration not stated) 1.12 µM, COc1cc(/C=C2/C(=O)NN(c3ccc(F)cc3)C2=O)cc([N+](=O)[O-])c1O 39.8 µM, OCCCNC(c1ccccc1)c1ccc(O)cc1 (configuration not stated) 11.2 µM, Cc1ccccc1-n1nc(C)c2cc(C(=O)NC3CC3)sc21 79.4 µM, O=C(CN1CCN(c2ccc(O)cc2)CC1)Nc1ccc(-c2ccccc2)cc1 11.2 µM, COc1ccc(-c2nn3c(-c4ccccc4)nnc3s2)cc1OC 35.5 µM, Cc1cc(C)nc(NS(=O)(=O)c2ccc(N/C=C\C(=O)c3cccs3)cc2)n1 50.1 µM, C#CCOCCOCCOCCNc1nc(N2CCN(C(=O)[C@H](C(C)C)n3cc(CCO)nn3)CC2)nc(N2CCN(C(=O)[C@H]([C@@H](C)CC)n3cc(CCCN=C(N)N)nn3)CC2)n1 39.8 µM, CCn1c2ccccc2c2nnc(SCC(=O)O)nc21 10 µM, Cc1cc(OCCCN2CCN(Cc3ccccc3)CC2)ccc1[N+](=O)[O-] 8.91 µM, Cc1ccc(-n2c(-c3ccc(Cl)cc3)n[nH]c2=S)cc1 1.41 µM, Cc1ccc(Nc2nc(N)nc(CN3CCN(Cc4ccccc4)CC3)n2)cc1Cl 50.1 µM, COc1cccc(NC(C)=[N+](C)CCNS(=O)(=O)c2ccc(Cl)cc2)c1 15.8 µM, CC(O)CNCCOc1cccc(Oc2ccccc2)c1 (configuration not stated) 31.6 µM
